High-throughput results: PubChem BioAssay, several laboratories
CYP2C19 activ = increases human CYP2C19 enzyme activity. recombinant CYP2C19, luciferin-H EGE luminescence; stronger effect = higher value; 0 = fully inhibited enzyme, 1 = untreated enzyme. activation factor at 5 µM. 96,000 tested, under 10 active;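 active means activation factor of at least 2 at 5 µM in the primary screen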;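 further: 0 = wells with 2.5 mM tranylcypromine and 1 = vehicle-only wells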
PostGolgi ctrl = yeast control strain growth, post-Golgi counter-screen; efflux-deficient yeast background strain, growth absorbance A615, 16 h; inhibition, % at 10 µM; actives 5% (n = 98,000); AID 738
PostGolgi yeast = growth inhibition of a yeast mutant, post-Golgi transport screen; post-Golgi transport phenotypic cell assay; inhibition, % at 10 µM; actives 0.9% (n = 98,000);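 further: yeast cells grown in 1536-well plates; yeast grown about 18 h at 30C before absorbance read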
CYP2C9 inh = inhibitors of human CYP2C9; inhibition, % at 5 µM; actives 20% (n = 96,000); AID 777; P11712; CYP2C9 Supersomes, luciferin-H conversion, luminescence;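 active means blocking of liver enzyme CYP2C9 beyond about 50% at 5 µM, limit read from the data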
Target sequence (P11712 whole entry, looked up): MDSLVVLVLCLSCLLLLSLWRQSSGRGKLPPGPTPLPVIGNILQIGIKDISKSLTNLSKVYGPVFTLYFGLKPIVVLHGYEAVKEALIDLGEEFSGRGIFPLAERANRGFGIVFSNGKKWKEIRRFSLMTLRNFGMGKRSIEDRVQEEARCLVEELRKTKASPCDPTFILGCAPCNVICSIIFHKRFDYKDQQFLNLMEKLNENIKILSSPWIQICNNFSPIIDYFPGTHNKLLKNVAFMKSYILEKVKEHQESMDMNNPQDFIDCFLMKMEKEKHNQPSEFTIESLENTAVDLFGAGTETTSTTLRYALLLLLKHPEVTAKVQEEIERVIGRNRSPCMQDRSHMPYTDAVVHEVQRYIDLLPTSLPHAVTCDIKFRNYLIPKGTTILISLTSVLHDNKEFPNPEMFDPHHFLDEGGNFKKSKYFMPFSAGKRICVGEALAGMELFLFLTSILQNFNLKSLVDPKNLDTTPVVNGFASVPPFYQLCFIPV
CYP2C9 act = activators of human CYP2C9; recombinant CYP2C9, luciferin-H conversion, luminescence; stronger effect = higher value; factor 1 = untreated enzyme, 0 = blocked; activation factor at 5 µM; actives 1.4% (n = 96,000);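 active means activation factor of 2 or more for CYP2C9 at a 5 µM dose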;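 further: 0 = sulfaphenazole-blocked wells and 1 = vehicle-only wells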
CYP2C19 inh = blocks human cytochrome P450 2C19; actives 21% (n = 96,000); CYP2C19 Supersomes, luciferin-H EGE luminescence, 30 min; P33261; AID 778; inhibition, % at 5 µM;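 active means CYP2C19 inhibition above a set limit at 5 µM in the primary screen, cut at about 50% in these data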;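 further: plate controls were negative control wells for no effect and 2.5 mM tranylcypromine positive control for full effect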
* hit, by the source's call; x = no result shown. In the library only some 32% were active in any assay of this set; here they are far more common. Unless noted, no stated cut-off is given here; in the data, active means inhibition above about 30%; inactive means the rest.

SMILES	CYP2C19 activ	PostGolgi ctrl	PostGolgi yeast	CYP2C9 inh	CYP2C9 act	CYP2C19 inh
N/C(=N\OC(=O)c1ccc(Cl)cc1)c1cccnc1	0.6	9.9	-2.8	12.1	0.9	42.8
CC1(C)CC2(CCO1)OC(=O)CC2C(=O)NCc1ccccc1 (stereo unspecified)	0.9	5.4	1.8	-4.1	1	8.9
COc1ccc(S(=O)(=O)NCCSCc2ccco2)cc1	0.1	11.0	-8.8	35.5	0.6	88.8*
Cc1nc2nc(Cc3ccccc3)[nH]n2c(=O)c1Cc1ccccc1	1.1	-0.9	9.6	-1.4	1	-13.1
COc1ccccc1NC(=S)NCCc1ccccc1	0.2	7.9	-2.4	5.4	0.9	81.5*
CCOC(=O)c1cnc2c(C(F)(F)F)cccc2c1N1CCOCC1	0.3	16.5	6.7	49.6	0.5	68.3*
CN(C)Cc1nc2c([nH]1)c(=O)n(C)c(=O)n2C	0.5	3.0	3.2	6.3	0.9	51.4*
CC1(C)Cc2[nH]c(=S)c(C#N)cc2CO1	1	1.2	-4.2	12.1	0.9	4.6
O=C(C1CC(=O)N(c2ccccc2)C1)N1CCN(C2=NS(=O)(=O)c3ccccc32)CC1 (stereo unspecified)	0.8	5.4	1.7	17.5	0.8	17.8
CCc1nc(C)cn1S(=O)(=O)c1cc(Br)ccc1OC	0	4.4	-1.8	-11.8	1.1	95.7*
COCCNC(=O)Cn1nc(C(F)(F)F)c(Cl)c1C	0.6	4.7	1.8	19.0	0.8	40.3
COc1ccccc1C(=O)N1CCN(S(=O)(=O)c2ccccc2)CC1	0.1	8.2	4.4	52.1*	0.5	92.6*
CCOC(=O)Nc1cc(C(=O)OC)cc(C(=O)OC)c1	0.9	5.0	8.8	20.4	0.8	8.9
CCc1ccc2c(CN3CCc4ccccc43)cc(=O)oc2c1	0.1	13.6	-14.4	43.8	0.6	94.1*
CCCN(CCC)C(=O)CC(c1ccc(F)cc1)c1ccco1 (stereo unspecified)	0.5	14.7	1.2	55.3*	0.4	50.6*
Cc1[nH]nc2ncc(C(=O)c3ccccc3O)cc12	0.7	15.0	-7.1	33.6	0.7	25.4
CCOC(=O)c1c(C)nc2c(c1-c1ccc(OC)cc1)C(=O)CC(C)(C)C2	0.9	22.1	9.0	17.6	0.8	13.2
O=C(Nc1ccc(S(=O)(=O)N2CCN(Cc3ccccc3)CC2)cc1)c1cnccn1	0.7	0.6	0.3	51.6*	0.5	28.7
CCCC(=O)N1CCN(c2ccc(NC(=O)c3sc4ccccc4c3Cl)cc2)CC1	0.9	-4.7	-2.2	-1.0	1	14.8
O=C(c1ccc(F)cc1)N1CCN(C2CC3CCC2C3)CC1 (stereo unspecified)	0.2	-1.5	10.2	-1.8	1	75.6*
COc1cc([N+](=O)[O-])ccc1NC(=O)CN(C)C	1.1	7.9	0.2	-14.1	1.1	-6.2
CCCC(=O)N(c1ccc2oc(=O)sc2c1)S(=O)(=O)c1cccs1	0	6.2	1.1	70.9*	0.3	99.2*
O=C(Nc1sc2c(c1C(=O)NCc1ccco1)CCCC2)c1ccc2c(c1)OCO2	0.4	21.9	-6.6	84.5*	0.2	63.3*
CO/N=C/c1ccc(Sc2ccccc2N)c([N+](=O)[O-])c1	0.3	31.6*	9.6	68.6*	0.3	73.9*
COc1ccccc1OCCCn1c(=O)oc2ccc(C)cc21	0.4	21.7	-1.8	20.2	0.8	55.6*
O=C(Nc1nc(-c2ccncc2)cs1)c1ccc(S(=O)(=O)N2CCOCC2)cc1	1.1	4.7	-1.4	-6.8	1.1	-12.3
CCc1nc(SCC(=O)N2CCN(C(=O)c3ccco3)CC2)c2c3c(sc2n1)CCCC3	0.9	7.1	12.0	59.0*	0.4	10.8
COc1ccc(NC(=O)c2cc(S(=O)(=O)N3CCS(=O)(=O)CC3)ccc2Cl)cc1	1	6.7	-5.6	20.7	0.8	2.2
Cc1nn(-c2ccccc2)c(Cl)c1C(=O)Nc1nnc(C2CCCC2)s1	0.6	4.3	-3.6	94.4*	0.1	43.5
O=C(COc1ccc(/C=N/NC(=O)c2ccccc2)cc1)Nc1ccc([N+](=O)[O-])cc1	1.1	34.3*	-6.3	-2.7	1	-12.1
